Our source for the z-score and composite z-score values is PubChem BioAssay.

Calls of active or inactive are those of the source.

Experiment [1] is described as follows: optical density shifts of acrAB sulA E. coli – strain DRC41, OD650, 48 h, E. coli filamentation inducer project, primary screen (AID 1152).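 Further: E. coli MC1000 strain DRC41 lacking acrAB efflux pump and sulA.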 Conditions: higher = more signal, called active from +8 up or from −8 down.
The nature of experiment [2]: probe aLefty1 binding on compound microarray – biochemical, small-molecule microarray, 635/667 nm fluorescence, primary screen (AID 1153).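 Further: score merges spot fluorescence with signal-to-noise ratio from the scanned slide images.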 The conditions noted are these: higher = more signal.
Experiment [3] in a line: plasmodial surface anion channel blockers, osmotic lysis – cell-based, P. falciparum Indochina, OD700, 1 h, primary screen (AID 1154). The conditions noted are these: P. falciparum Indochina infected RBC osmotic lysis, higher = more signal, called active from +8 up or from −8 down.
Experiment [4] is described as follows: plasmodial surface anion channel blockers, osmotic lysis – cell-based, P. falciparum Indochina, OD700, 2 h, primary screen (AID 1155).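 Further: lysis reports solute entry through the parasite surface anion channel PSAC.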 Conditions: P. falciparum Indochina infected erythrocytes, higher = more signal, called active from +8 up or from −8 down.
Experiment [5] can be described thus: changes in parasitized red cell lysis, either direction – P. falciparum Indochina, OD700, 3 h, PSAC antagonist project, primary screen (AID 1156). The conditions noted are these: P. falciparum-infected erythrocytes, osmotic lysis, higher = more signal, called active from +8 up or from −8 down.
The nature of experiment [6]: plasmodial surface anion channel blockers, osmotic lysis – cell-based, P. falciparum Indochina, OD700, 18 h, primary screen (AID 1157). Conditions: P. falciparum Indochina infected erythrocytes, osmotic lysis OD700, 18 h; higher = more signal, called active from +8 up or from −8 down.
The nature of experiment [7]: S6 kinase pathway phospho-S6 level changes – cell-based, A549, cytoblot, luminescence, serum-stimulated, primary screen (AID 1158).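 Further: serum-stimulated A549 lung adenocarcinoma cells; signal is phosphorylated S6 detected by cytoblot immunostaining with HRP secondary.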 The conditions noted are these: 5 h, higher = more signal.
For experiment [8], the target named is NADPH oxidase 2 (Homo sapiens) (UniProt P04839). The experiment can be described thus: compounds shifting NOX2 Amplex Red fluorescence – cell-based, HEK293-NOX2, PMA-stimulated, NOX inhibitor project, primary screen (AID 1159). Further: test concentration not given here. Conditions: 45 min, higher = more signal, called active from +8 up or from −8 down.
Sequence of NADPH oxidase 2 (Homo sapiens) (P04839 whole entry, looked up): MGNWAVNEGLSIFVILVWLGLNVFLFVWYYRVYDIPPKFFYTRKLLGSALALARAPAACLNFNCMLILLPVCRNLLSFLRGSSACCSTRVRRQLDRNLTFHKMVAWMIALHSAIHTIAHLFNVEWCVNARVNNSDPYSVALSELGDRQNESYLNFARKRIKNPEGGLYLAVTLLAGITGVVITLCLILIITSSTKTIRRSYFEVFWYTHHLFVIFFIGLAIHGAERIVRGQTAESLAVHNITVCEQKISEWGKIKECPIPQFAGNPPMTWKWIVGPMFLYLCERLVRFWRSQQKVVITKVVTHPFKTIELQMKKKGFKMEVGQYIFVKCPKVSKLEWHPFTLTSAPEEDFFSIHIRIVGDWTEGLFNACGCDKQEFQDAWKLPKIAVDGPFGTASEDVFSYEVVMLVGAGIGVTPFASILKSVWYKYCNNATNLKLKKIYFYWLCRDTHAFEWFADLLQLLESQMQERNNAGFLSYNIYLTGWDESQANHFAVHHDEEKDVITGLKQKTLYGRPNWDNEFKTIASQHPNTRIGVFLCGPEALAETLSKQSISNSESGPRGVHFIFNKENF
Experiment [9] concerns the target NADPH oxidase 4 (Homo sapiens) (UniProt Q9NPH5). As to the kind of experiment: compounds shifting NOX4 Amplex Red fluorescence – cell-based, HEK293-NOX4, tetracycline-induced, NOX inhibitor project, primary screen (AID 1160). Conditions: HEK293-NOX4, Amplex Red H2O2 fluorescence, 45 min; higher = more signal, called active from +8 up or from −8 down.
Experiment [10] addresses NADPH oxidase 5 (Homo sapiens) (UniProt Q96PH1). As to the kind of experiment: compounds shifting NOX5 Amplex Red fluorescence – cell-based, HEK293-NOX5, NOX inhibitor project, primary screen (AID 1161). Conditions: HEK293-NOX5, ionomycin, 45 min, higher = more signal.

Sequence of NADPH oxidase 5 (Homo sapiens) (Q96PH1 whole entry, looked up): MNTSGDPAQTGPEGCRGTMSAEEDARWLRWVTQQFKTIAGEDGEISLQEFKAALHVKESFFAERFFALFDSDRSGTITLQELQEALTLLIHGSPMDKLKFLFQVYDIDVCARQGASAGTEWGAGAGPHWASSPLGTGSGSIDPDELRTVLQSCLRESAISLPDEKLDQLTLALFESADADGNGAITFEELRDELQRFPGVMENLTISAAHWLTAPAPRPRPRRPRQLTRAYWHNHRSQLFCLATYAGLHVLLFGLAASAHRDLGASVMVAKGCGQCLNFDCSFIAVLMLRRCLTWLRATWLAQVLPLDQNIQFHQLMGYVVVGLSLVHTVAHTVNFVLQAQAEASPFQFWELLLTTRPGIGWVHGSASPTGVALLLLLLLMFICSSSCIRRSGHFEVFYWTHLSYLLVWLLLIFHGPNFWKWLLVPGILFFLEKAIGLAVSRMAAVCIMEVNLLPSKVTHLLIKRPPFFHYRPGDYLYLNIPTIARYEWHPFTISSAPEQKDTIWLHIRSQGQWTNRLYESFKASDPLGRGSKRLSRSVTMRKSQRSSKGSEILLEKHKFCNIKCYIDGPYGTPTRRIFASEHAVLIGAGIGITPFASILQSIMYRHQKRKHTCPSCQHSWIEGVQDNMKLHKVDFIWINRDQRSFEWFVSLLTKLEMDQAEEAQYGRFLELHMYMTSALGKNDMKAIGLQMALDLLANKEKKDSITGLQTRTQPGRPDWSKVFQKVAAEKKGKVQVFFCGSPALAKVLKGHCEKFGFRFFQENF
Sequence of NADPH oxidase 4 (Homo sapiens) (Q9NPH5 whole entry, looked up): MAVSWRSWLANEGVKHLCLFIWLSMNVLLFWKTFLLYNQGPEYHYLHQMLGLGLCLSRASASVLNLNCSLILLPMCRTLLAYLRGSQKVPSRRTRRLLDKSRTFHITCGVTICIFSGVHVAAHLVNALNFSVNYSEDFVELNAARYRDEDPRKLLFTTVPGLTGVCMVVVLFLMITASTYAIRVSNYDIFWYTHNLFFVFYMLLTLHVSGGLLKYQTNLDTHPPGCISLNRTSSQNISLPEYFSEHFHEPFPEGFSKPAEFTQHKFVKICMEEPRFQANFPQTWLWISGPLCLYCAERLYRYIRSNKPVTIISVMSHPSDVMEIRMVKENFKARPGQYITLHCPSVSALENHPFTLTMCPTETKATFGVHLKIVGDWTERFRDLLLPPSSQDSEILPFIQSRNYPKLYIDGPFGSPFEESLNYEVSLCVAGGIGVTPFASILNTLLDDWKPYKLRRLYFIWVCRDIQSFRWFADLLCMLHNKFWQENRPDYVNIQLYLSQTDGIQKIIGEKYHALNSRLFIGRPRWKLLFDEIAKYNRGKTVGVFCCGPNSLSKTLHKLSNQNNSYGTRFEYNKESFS

For the molecule `CC(C)(C)C(=O)N[C@@H](c1ccc(Cl)cc1)[C@]1(C)C[C@H]1C1CCCCC1`, the z-score in [1] is -0.913 (inactive); in experiment [3] it was 0.671 (inactive); in experiment [4], 0.418 (inactive); in [5] it was 0.0711 (inactive); in [6] it was 0.887 (inactive); in [7], -0.191. The figures for the z-score in experiment [8], in [9] and in [10] were -0.0125 (inactive), -1.05 (inactive) and -0.0713, respectively. This molecule also had a composite z-score in [2] of 1.06.

In the case of `C#CCN(Cc1ccccc1Br)C(/C=C/c1ccccc1)CO` (stereo not given), the z-score in experiment [1] was -0.585 (inactive); in experiment [3] it was 12.5 (active); in [4] it was 2.61 (inactive); in experiment [5], -1.31 (inactive); in experiment [6], 0.696 (inactive); in experiment [7], -0.188. The z-score in experiment [8] was 0.28 (inactive); in experiment [9], -0.157 (inactive); in [10], -2.02. In [2], this molecule displayed a composite z-score of -0.226.

With `O=C1[C@H]2C=C(Br)[C@H](C[C@@H]2OCCCCO)[C@@]12CO2`, the z-score is -1.11 (inactive) in experiment [1]; 1.31 (inactive) in experiment [3]; 0.317 (inactive) in experiment [4]; 1.17 (inactive) in experiment [5]; -0.0393 (inactive) in experiment [6]; -0.401 in [7]. In addition, the z-score in [8] was 0.45 (inactive); in experiment [9] it was 0.602 (inactive); in experiment [10], 0.188. In experiment [2], the composite z-score amounted to 0.0911.

As to `C=CC[C@@]1(C(N)=O)N=C(c2ccc(OCCCO)cc2)O[C@@H]1c1ccccc1CN=[N+]=[N-]`, the z-score in [1] was 0.0347 (inactive); in experiment [3] it was 21.5 (active); in experiment [4] it was 4.04 (inactive); in experiment [5], 2 (inactive); in experiment [6] it was -0.413 (inactive); in experiment [7], 2.43. In addition, the z-score in [8] was -0.934 (inactive); in experiment [9], 0.313 (inactive); in experiment [10] it was -0.802. The composite z-score in experiment [2] was determined as 0.571.

Consider `COc1ccc(C(O)C2C=CC3C(=O)N(c4ccccc4)C(=O)C3N2Nc2ccc(C(C)C)cc2)cc1OCc1ccccc1` (stereo not given), for which the z-score in experiment [1] is -3.31 (inactive); in experiment [3], 2.07 (inactive); in experiment [4], 1.62 (inactive); in experiment [5] it was -0.167 (inactive); in [6], 1.47 (inactive); in experiment [7] it was -0.951. Also, the z-score in experiment [8] is 0.506 (inactive); in experiment [9], -2.55 (inactive); in experiment [10] it was -1.22. In experiment [2], the composite z-score came to 0.129.

For `COC(=O)[C@@]1(Cc2ccc(OC)cc2)[C@H]2c3cc(C(=O)N(C)C)n(CCN4CNCC4=O)c3C[C@H]2CN1C(=O)c1ccccc1`, the z-score in experiment [1] was -1.1 (inactive); in experiment [3], 0.143 (inactive); in experiment [4], -0.954 (inactive); in experiment [5] it was -0.163 (inactive); in experiment [6], -2.05 (inactive); in experiment [7], 0.963. Also, the z-score in experiment [8] was 0.821 (inactive); in [9], 2.29 (inactive); in experiment [10], 0.453. In experiment [2], the composite z-score came to 0.249.

In the case of `C=CCC(OC(C)=O)[C@@H]1[C@@H](N(Cc2cccc3ccccc23)C(=O)c2ccc(-c3ccccc3)cc2)c2cc(OCCCO)ccc2N1C(=O)Cc1ccc(OC)cc1` (stereo not given in full), the z-score in [1] is 0.571 (inactive); in [3], 0.177 (inactive); in experiment [4], -0.172 (inactive); in [5], -1.02 (inactive); in experiment [6], 0.0144 (inactive); in experiment [7] it was 0.904. The z-score in experiment [8] was -1.6 (inactive); in experiment [9] it was 0.32 (inactive); in [10], 0.0661. The composite z-score in experiment [2] was -0.277.

As for `CC(=O)N1Cc2ccccc2C[C@@]2(COC(c3ccc(OCCCO)cc3)=N2)C1=O`, the z-score is 2.48 (inactive) in [1]; 28.1 (active) in [3]; 13.4 (active) in experiment [4]; 2.79 (inactive) in [5]; 1.7 (inactive) in [6]; 2.28 in experiment [7]. Besides, the z-score in [8] is -1 (inactive); in experiment [9], 1.74 (inactive); in experiment [10] it was -1.24. The composite z-score in experiment [2] is 0.611.

On to `N#Cc1ccc(NN2C(C(O)c3c(F)cccc3Cl)C=CC3C(=O)N(c4ccccc4)C(=O)C32)cc1` (stereo not given), for which the z-score in experiment [1] is -0.857 (inactive); in experiment [3], 22 (active); in experiment [4], 5.46 (inactive); in experiment [5] it was 1.21 (inactive); in [6] it was 1.51 (inactive); in [7] it was -1.17. Further, the results for the z-score in experiment [8], in experiment [9] and in experiment [10] were -1.1 (inactive), -3.86 (inactive) and -2.98, respectively. Besides, the composite z-score in experiment [2] was 0.192.

Regarding `CC(C)(C)OC(=O)CC[C@@]1(C(N)=O)N=C(c2ccc(OCCCO)cc2)O[C@@H]1c1ccccc1`, the z-score was -0.795 (inactive) in [1]; 5.46 (inactive) in [3]; 0.431 (inactive) in experiment [4]; 0.726 (inactive) in experiment [5]; 0.299 (inactive) in [6]; -0.0683 in experiment [7]. The results for the z-score in [8], in experiment [9] and in experiment [10] were -0.414 (inactive), 0.492 (inactive) and -0.0961, respectively. Also, the composite z-score in experiment [2] was determined as 0.345.

For the molecule `C=C/C=C/[C@H]1C(=C)CN([C@@H](Cc2ccccc2)C(=O)OC)[C@@H]1[C@H](O)Cc1ccccc1`, the z-score in experiment [1] is 0.297 (inactive); in experiment [3], 1.09 (inactive); in experiment [4], 0.804 (inactive); in [5] it was -0.207 (inactive); in [6], 0.257 (inactive); in [7], -0.344. The z-score in experiment [8] was -0.66 (inactive); in experiment [9], -0.432 (inactive); in experiment [10] it was -0.723. The composite z-score in [2] is -0.239.

On to `COc1cc2c(cc1O)C=[N+](Cc1cccc(OC(F)(F)F)c1)CC2`, for which the z-score was 0.272 (inactive) in experiment [1]; 3.05 (inactive) in experiment [3]; -1.25 (inactive) in experiment [4]; -0.747 (inactive) in [5]; -2.03 (inactive) in experiment [6]; 0.818 in experiment [7]. Besides, the z-score was -4.18 (inactive) in experiment [8], -2.56 (inactive) in experiment [9] and -3.06 in experiment [10]. In [2], this molecule gave a composite z-score of -0.464.

On to `C=C[C@H](COC(C)=O)N(C(=O)OC(C)(C)C)S(=O)(=O)c1ccc(Br)cc1`, for which the z-score in experiment [1] is 1.34 (inactive); in experiment [3], 0.874 (inactive); in [4], -0.141 (inactive); in [5], -0.301 (inactive); in experiment [6], 0.0544 (inactive); in experiment [7], 0.314. In addition, the z-score in experiment [8] was 0.406 (inactive); in experiment [9] it was 0.356 (inactive); in experiment [10] it was -0.772. Besides, the composite z-score in experiment [2] is 0.312.
